According to PubChem BioAssay (NCATS):
Results filed as inconclusive are left out. A number with no mark means an inactive call. Active and inactive are the calls of the source. Calls come from the whole dose curve; as a rule, active = well fitted cell-killing curve with a large enough effect; inconclusive = small, poorly fitted or top-dose-only effect; inactive = flat fitted curve, though single readings scatter.

Assay: HepG2 cells viability qHTS for Zika virus inhibitors (AID 1347168)
Settings: Zika counter-screen; series mostly up to 45.9 µM; activity change, negative = cytotoxicity: at the top concentration
Text: Avindra Nath, Ph.D., National Institute of Neurological Disorders and Stroke (NINDS), Bethesda, MD
Radhakrishnan Padmanabhan, Ph.D., Georgetown University (GU), Washington D.C.
Zika Virus causes congenital defects, including microcephaly and is associated with Guillain-Barre syndrome, eningoencephalitis and myelitis in infected adult. […] Using a target-based approach, we hope to establish a screening paradigm to uncover novel, cell-active NS2B-NS3 protease (Zika Virus) specific inhibitors from NCATS' collection of small molecules using qHTS.
Four assay panel was created to identify potential Zika Virus inhibitors. Namely, (1) GU unlinked NS2B-NS3 AMC tagged protease qHTS, (2) GU unlinked NS2B-NS3 Rhodamine tagged protease qHTS, (3) NINDS linked NS2B-NS3 AMC tagged protease qHTS, (4) NINDS linked NS2B-NS3 Rhodamine tagged protease qHTS. Identified inhibitors were screened against the Vero and HepG2 cell viability assays using CellTiter Glo to exclude cytotoxic compounds.
Early Translation Branch (ETB)
National Center for Advancing Translational Sciences (NCATS), Rockville, MD
National Institute of Health (NIH), Bethesda, Maryland
Vero and HepG2 Cell Viability Assay:
Vero and HepG2 cell cytotoxicity were determined using a luminescent readout with CellTiter Glo reagent (Promega, Madison, WI), which is based on measuring the ATP content within cells. Briefly, 4 microL of Vero or HepG2 cells at 2.5 x 10^5 cells/mL in DMEM containing 4% FBS were dispensed into 1536-well solid bottom tissue treated white plate using a Multidrop Combi dispenser (Thermo Scientific). Plates were incubated at 37 degrees C, 95% humidity, and 5% CO2 overnight to allow for cell attachment. Compounds were dissolved in DMSO at different concentrations and transferred via pintool (Wako Automation), for a final concentration of 0.029 µM - 57 microM. Plates were again incubated for 24 to 48 hours, followed by a 2 microL addition of CellTiter Glo. Finally, plates were incubated for 30 minutes at 37 degrees C and 5% CO2 before being read on a ViewLux (Perkin Elmer) for luminescence.
% is set by controls: 0 for no effect and ±100 for the full control effect; potency is the fitted concentration of half-maximal effect.

Compound | activity change, negative = cytotoxicity | Potency
O=C(O)C1(Cc2cccc(Nc3nccs3)n2)CCC(Oc2cccc(Cl)c2F)CC1 (stereo unspecified) | -6.67% | –
CN1CCC(CNc2ccc3ncc(-c4cccc(OC(F)(F)F)c4)n3n2)CC1 | – | 11.7 µM (active)
N#Cc1c(O)c2c(-c3ccc(-c4ccccc4O)cc3)csc2[nH]c1=O | – | inactive
CCS(=O)(=O)c1cccc(-c2cc(C(=O)NC3CCN(C)CC3)c(C)c3[nH]c4ncc(C)cc4c23)c1 | – | 20.8 µM (active)
Cc1ccc(C(=O)Nc2cccc(C(F)(F)F)c2)cc1-c1ccc2nc(NCCN3CCOCC3)ncc2c1 | – | 8.27 µM (active)
C[C@@]12O[C@@H](C[C@]1(O)CO)n1c3ccccc3c3c4c(c5c6ccccc6n2c5c31)CNC4=O | – | 16.5 µM (active)
CCOC(=O)C1=C(C)NC2=C(C(=O)CC(C)(C)C2)C1c1ccc(-c2ccccc2)cc1 (stereo unspecified) | -6.14% | –
Cc1c(C)n(Cc2ccc(-c3ccccc3C(=O)O)cc2)c2ccc(C(=O)N[C@@H](C)c3ccc([N+](=O)[O-])cc3)cc12 | 15.1% | –
COc1cc(C(=O)NS(=O)(=O)c2ccccc2C)ccc1Cc1cn(C)c2ccc(NC(=O)OC3CCCC3)cc12 | 0.451% | –
CCN1CCN(Cc2ccc(-c3cc4c(N[C@H](C)c5ccccc5)ncnc4[nH]3)cc2)CC1 | – | 38 µM (active)
CC(C)c1ccccc1Cc1cc(C(=O)Nc2ccc(S(=O)(=O)c3ccccc3C(C)(C)C)cc2)c(O)c(O)c1O | -8.19% [at 91.6 µM] | –
